A short description of test [1]: inhibitors of TNFa-induced NFkB p65 translocation, primary screen, imaging, HUVEC, MLSMR starter and 10KST1 sets (AID 438;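 active = inhibition above 20% together with a positive visual image hit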;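 note: compound added about 3h40 before a 20 min TNFalpha stimulation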;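 for inhibition: signal is the nuclear over cytoplasmic p65 intensity ratio per well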). Conditions: HUVEC TNFa-induced p65 nuclear translocation; cell count: measured here: nuclei count (cytotoxicity indicator), at 2.08 µM; inhibition: at 2 µM, stronger effect = higher value, 0% TNFa-plus-vehicle, 100% no-TNFa wells.
A short description of test [2]: inhibitors of mutant huntingtin aggregation, primary screen, imaging, exon1htt(103Q)mCFP cells, high-content imaging (AID 483;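 active = visual image review flags a hit and inhibition of aggregation exceeds 20%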;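 note: compound exposure lasted 3 days before fixation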;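 for nuclei count: percent of the per-plate median nuclei count of sample wells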). To be noted: exon1htt(103Q)mCFP cell line, aggregate imaging, at 2 µM; inhibition of aggregation: stronger effect = higher value; nuclei count: measured here: cell count, toxicity.
The nature of test [3]: inhibitors of E-selectin induction by TNFa, primary screen, imaging, HUVEC, immunofluorescence, MLSMR starter and 10KST1 sets (AID 487;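 active = visually confirmed hit in the image check and inhibition above 20%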;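 for inhibition: signal is fraction of cell area covered by stained E-selectin grains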;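 for nuclei count: 100% = median nuclei count of all wells on the same plate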). To be noted: HUVEC TNFalpha-induced E-selectin immunofluorescence imaging, at 2 µM; inhibition: stronger effect = higher value; nuclei count: measured here: cell number, toxicity.
The target of test [4] is Voltage-gated potassium channel subunit beta-2 (Rattus norvegicus) (UniProt P62483). The test can be described thus: KvBeta enzyme negative modulators, primary screen, biochemical, NADPH fluorescence (AID 622;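 active = fluorescence slope higher than the sample average by over 3 SD, cut at about -0.22 in these data, passing the limit was not always enough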;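 note: slope of raw intensity against log time taken from 70 to 1610 s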). To be noted: recombinant KvBeta, 4-cyanobenzaldehyde reduction, at 10 µM, stronger effect = higher value.
Voltage-gated potassium channel subunit beta-2 (Rattus norvegicus), sequence (P62483 whole entry, looked up): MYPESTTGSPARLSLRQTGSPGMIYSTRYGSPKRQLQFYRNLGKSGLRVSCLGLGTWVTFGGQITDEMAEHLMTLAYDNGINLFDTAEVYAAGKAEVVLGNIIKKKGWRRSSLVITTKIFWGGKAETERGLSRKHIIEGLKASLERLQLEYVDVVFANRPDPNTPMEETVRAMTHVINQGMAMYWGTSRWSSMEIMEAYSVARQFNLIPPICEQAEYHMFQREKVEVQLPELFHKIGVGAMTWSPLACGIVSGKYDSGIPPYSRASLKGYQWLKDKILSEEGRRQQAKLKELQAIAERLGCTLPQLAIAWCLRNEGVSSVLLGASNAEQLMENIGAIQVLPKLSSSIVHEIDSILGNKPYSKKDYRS
Test [5] shares this target. The test can be described thus: KvBeta positive modulators, primary screen, biochemical, NADPH fluorescence (AID 623;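 active = NADPH fluorescence slope more negative than the mean of all samples by about 3 SD, 99.7% confidence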;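 note: fluorescence intensity change per second fitted from 20 to 320 s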). To be noted: Recombinant KvBeta, NADPH fluorescence decrease slope, 10 min; at 10 µM; stronger effect = lower value.
For test [6], the target named is Alpha-2C adrenergic receptor (Homo sapiens) (UniProt P18825). The test can be described thus: modulators of alpha2C/GIRK thallium flux, primary screen, cell-based, HEK293 alpha2C/GIRK1/2 (AID 624;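 active = fluorescence slope after compound addition differing from the mean of all screened samples at 99.7% confidence, in either direction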;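 note: slope of fluorescence ratio to pre-addition baseline per second over 15 to 24 s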). Conditions: thallium flux BTC fluorescence, at 10 µM, actives lie on both sides.
Alpha-2C adrenergic receptor (Homo sapiens), sequence (P18825 whole entry, looked up): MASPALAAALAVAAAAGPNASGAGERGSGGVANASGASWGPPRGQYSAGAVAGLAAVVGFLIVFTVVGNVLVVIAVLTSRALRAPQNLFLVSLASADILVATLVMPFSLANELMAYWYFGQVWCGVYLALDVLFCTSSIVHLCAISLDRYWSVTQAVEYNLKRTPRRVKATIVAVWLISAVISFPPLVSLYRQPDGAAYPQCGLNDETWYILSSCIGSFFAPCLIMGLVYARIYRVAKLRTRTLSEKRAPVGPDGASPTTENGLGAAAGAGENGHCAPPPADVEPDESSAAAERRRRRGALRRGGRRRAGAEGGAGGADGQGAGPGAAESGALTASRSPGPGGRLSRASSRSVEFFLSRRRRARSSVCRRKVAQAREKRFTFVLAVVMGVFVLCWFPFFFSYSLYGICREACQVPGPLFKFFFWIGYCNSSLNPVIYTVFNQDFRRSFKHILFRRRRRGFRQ
A short description of test [7]: inhibitors of Sendai virus-induced IRF3 signaling, primary screen, TLR/RLR signaling modifier project, cell-based, Sendai virus stimulus, luciferase, 10K MLSCN set (AID 602276;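 active = inhibition at or above 50% at 10 µM; inactive = inhibition below 50%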;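 note: firefly luciferase from ISG56 promoter only with Renilla not read in this screen; 0% = Sendai virus plus DMSO and 100% = medium plus DMSO without virus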). To be noted: HEK293 RL24 IRF3 luciferase reporter, at 10 µM, stronger effect = higher value. A general note: In a reporter assay the amount or activity of a reporter protein is the signal.
Test [8] can be described thus: inhibitors of poly I:C-induced TLR3 signaling, primary screen, cell-based, poly I:C stimulus, luciferase, 10K MLSCN set (AID 602277). To be noted: HEK293-TLR3 RL24 IRF3 luciferase reporter, at 10 µM, stronger effect = higher value.

Calls of active or inactive are those of the source.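 Rule for the calls, unless noted: active = inhibition of the reporter signal at or above 50%; inactive = inhibition below 50%.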

For orientation: inhibition means the drop in the measured response relative to a control, in per cent. Regarding `COc1ccc(-c2nc(CS(=O)CC(=O)N3CCCC3)c(C)o2)cc1` (stereo not drawn), the cell count in test [1] worked out at 465. Further, the inhibition in test [1] is 2.6% (inactive); in test [3] it was -51.5% (inactive); in test [7] it was 26% (inactive); in test [8] it was 5.74% (inactive). For the same molecule, in test [2], the inhibition of aggregation is 6.1% (inactive). Also, the nuclei count in test [2] and in test [3] was 100% throughout. For the same molecule, the fluorescence slope in test [4] is -0.482 (inactive). In addition, the NADPH fluorescence slope in test [5] was -3.2e-05 (inactive). In addition, the slope in test [6] is 0.006 (inactive).
With `Cc1c(NC(=O)C(C)Oc2ncnc3ccccc23)c(=O)n(-c2ccccc2)n1C` (stereo not drawn), the cell count in test [1] was determined as 547. Besides, the inhibition in test [1] is -1.7% (inactive); in test [3], -5.8% (inactive); in test [7] it was -7.59% (inactive); in test [8], 19.3% (inactive). In addition, in test [2], the inhibition of aggregation was -8.5% (inactive). Further, the nuclei count in test [2] is 78%; in test [3], 111%. The fluorescence slope in test [4] was -0.506 (inactive). In addition, in test [5], the NADPH fluorescence slope is -5e-05 (inactive). Further, the slope in test [6] was 0.00757 (inactive).
With `Cn1c(=O)c2c(nc(SCC(=O)N3CCCc4ccccc43)n2C)n(C)c1=O`, the cell count in test [1] turned out to be 354. Also, the inhibition in test [1] is -5.7% (inactive); in test [3], -139% (inactive); in test [7], -0.111% (inactive); in test [8], -6.19% (inactive). Also, in test [2], the inhibition of aggregation is -9.7% (inactive). For the same molecule, the nuclei count in test [2] came out at 45.1%; in test [3] it was 115%. Moreover, in test [4], the fluorescence slope is -0.361 (inactive). Moreover, the NADPH fluorescence slope in test [5] is -7.1e-05 (inactive). Also, in test [6], the slope was 0.00482 (inactive).
Turning to `O=C(NCc1cccs1)C1CC(c2ccccc2O)=NO1` (stereo not drawn), the cell count in test [1] worked out at 347. Besides, the inhibition in test [1] was 1.7% (inactive); in test [3] it was -122% (inactive); in test [7], 12.7% (inactive); in test [8], 67.7% (active). Besides, the inhibition of aggregation in test [2] was -11.8% (inactive). The nuclei count in test [2] turned out to be 104%; in test [3], 108%. In test [4], the fluorescence slope is -0.601 (inactive). For the same molecule, the NADPH fluorescence slope in test [5] was -2.2e-05 (inactive). Further, in test [6], the slope is 0.00342 (inactive).
For the molecule `CC(=O)Nc1ccccc1OCc1nnc(-c2cccs2)o1`, in test [1], the cell count was determined as 392. Besides, the inhibition in test [1] is 4.8% (inactive); in test [3], -266% (inactive); in test [7], -27% (inactive); in test [8] it was -28.6% (inactive). Further, the inhibition of aggregation in test [2] is -8.8% (inactive). In addition, the nuclei count in test [2] is 92.5%; in test [3], 104%. For the same molecule, the fluorescence slope in test [4] is -0.612 (inactive). In addition, the NADPH fluorescence slope in test [5] is 2e-06 (inactive). Besides, in test [6], the slope is 0.00944 (inactive).
For the molecule `CC(=O)c1c(C)nn(CC(O)COc2ccc3c(c2)CCC3)c1C` (stereo not drawn), in test [1], the cell count amounted to 751. The inhibition in test [1] was -4.3% (inactive); in test [3], -169% (inactive); in test [7], -13.5% (inactive); in test [8], -41.8% (inactive). The inhibition of aggregation in test [2] was 7.3% (inactive). For the same molecule, the nuclei count in test [2] was found to be 97.4%; in test [3], 126%. The fluorescence slope in test [4] was -0.435 (inactive). Further, in test [5], the NADPH fluorescence slope was 4e-05 (inactive). Besides, in test [6], the slope was 0.00662 (inactive).
Consider `Cc1cc(NC(c2cccnc2)c2c(C)[nH]c3ccccc23)no1` (stereo not drawn), for which the cell count in test [1] is 514. Also, the inhibition in test [1] was 2.5% (inactive); in test [3] it was -105% (inactive); in test [7], 17.8% (inactive); in test [8], 28.6% (inactive). For the same molecule, the inhibition of aggregation in test [2] is 7.6% (inactive). Also, the nuclei count is 112% in test [2] and 135% in test [3]. Further, the fluorescence slope in test [4] was -0.596 (inactive). Besides, the NADPH fluorescence slope in test [5] was -4.4e-05 (inactive). For the same molecule, the slope in test [6] was 0.00254 (inactive).
With `CC(NC(=O)c1ccco1)c1ccc2c(c1)OCCO2` (stereo not drawn), the cell count in test [1] turned out to be 418. Further, the inhibition in test [1] was 9.3% (inactive); in test [3] it was -95% (inactive); in test [7], 9.46% (inactive); in test [8] it was 15.1% (inactive). Moreover, the inhibition of aggregation in test [2] is 10% (inactive). For the same molecule, the figures for the nuclei count in test [2] and in test [3] were 89.2% and 105%, respectively. In test [4], the fluorescence slope was -0.431 (inactive). Further, the NADPH fluorescence slope in test [5] was -2.6e-05 (inactive). The slope in test [6] was 0.00638 (inactive).

These data come from PubChem BioAssay.
